39 molecules from PubChem BioAssay (NCATS) can be followed below.

Records with an inconclusive call do not appear. A number with no mark means an inactive call. Calls of active or inactive are those of the source. Calls follow the shape of the dose curve; as a rule, active = well fitted curve in the direction sought with a large enough effect; inconclusive = small, poorly fitted or top-dose-only effect, or another doubt; inactive = no such curve, though single readings can be large; an effect the other way counts as inactive or inconclusive.

In one assay the target is Cellular tumor antigen p53 (Homo sapiens) (UniProt P04637). Briefly: Primary qHTS for small molecule compounds that upregulate eGFP-tagged delta133p53alpha (in N-terminal) cells. (AID 2060322).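 Also: 0% = DMSO vehicle and 100% = reference activator; nearly all actives have a fitted effect of over 75% in size.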 The following applies: NCI-H358 eGFP-delta133p53alpha fluorescence, 24 h; activation: hits give high values. The essentials: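 NCI-H358 cells pre-induced 24 h with 10 ng/ml doxycycline to express N-terminal eGFP-delta133p53alpha, then dosed 24 h at 37C without doxycycline; fixed, Hoechst-stained, GFP intensity by laser scanning cytometry, normalized to DMSO (0%) and 57.5 uM 5-azacytidine (100%).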
Sequence of Cellular tumor antigen p53 (Homo sapiens) (P04637 whole entry, looked up): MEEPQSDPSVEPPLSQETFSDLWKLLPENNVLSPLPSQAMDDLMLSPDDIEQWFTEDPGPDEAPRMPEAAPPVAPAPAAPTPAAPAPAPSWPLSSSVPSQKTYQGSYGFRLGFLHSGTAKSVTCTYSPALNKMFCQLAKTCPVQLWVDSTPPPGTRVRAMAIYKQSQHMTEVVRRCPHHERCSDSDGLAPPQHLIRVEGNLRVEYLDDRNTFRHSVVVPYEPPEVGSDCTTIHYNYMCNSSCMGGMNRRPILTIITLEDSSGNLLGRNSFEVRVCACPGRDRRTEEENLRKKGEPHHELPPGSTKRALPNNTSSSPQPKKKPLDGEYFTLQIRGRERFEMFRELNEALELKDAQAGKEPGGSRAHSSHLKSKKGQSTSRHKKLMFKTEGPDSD
With `C=CC(C)(O)CC[C@@H]1[C@@]2(C)CCCC(C)(C)C2CC[C@@]1(C)O` (stereo not given in full), the activation is 1.91%.

Take `COC1CCN(c2cccc(-c3cc(NC(C)=O)nc(-n4nc(C)cc4C)n3)n2)CC1`: the activation was -8.59%.

Turning to `CC(C)(F)CC(NC(c1ccc(-c2ccc(S(C)(=O)=O)cc2)cc1)C(F)(F)F)C(=O)NC1(C#N)CC1` (stereo not given), the activation is -1.43%.

In a further assay the target is Aldehyde dehydrogenase, mitochondrial (Homo sapiens) (UniProt P05091). Kind of assay: qHTS for Inhibitors of the Aldehyde Dehydrogenase Family (ALDH2) Primary screen (AID 2061308).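 Also: plate controls were vehicle for no effect and reference inhibitor for full effect; nearly all actives have a fitted effect of over 55% in size.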 The following applies: ALDH2 enzyme inhibition qHTS, 1536-well; series mostly up to 56 µM; activity change, negative = inhibition: at the top concentration.
Take `CCO[C@H]1CN(C2CCC(O)(c3ccc4c(c3)OCO4)CC2)C[C@@H]1NC(=O)CNC(=O)c1cccc(C(F)(F)F)c1` (stereo not given in full): the “activity change, negative = inhibition” value is 3.2%.

Consider `CCCc1cc(C)[nH]c(=O)c1CNC(=O)c1cc(-c2ccnc(N3CCN(C)CC3)c2)cc2c1cnn2C(C)C`, for which the “activity change, negative = inhibition” value is 27.2%.

Consider `O=C(Nc1ccccc1Br)NC1CCN(c2ccc(C(F)(F)F)cn2)C1` (stereo not given), for which the “activity change, negative = inhibition” value was 9.38%.

As for `N#CC(c1ccnc(OCc2ccc(CN3CCOCC3)cc2)n1)c1nc2ccccc2s1` (stereo not given), the “activity change, negative = inhibition” value was -12.6%.

Take `CC(C)c1ccccc1OC(=O)NCCc1ccc2ccccc2c1`: the “activity change, negative = inhibition” value is -9.17%.

For `CCn1c2ccccc2c2cc(CNC)ccc21`, the Potency entry is “inactive”.

`Cc1ccc(Cl)cc1N(CC(=O)Nc1c(F)cccc1F)S(C)(=O)=O`: the “activity change, negative = inhibition” value is 1.22%.

Take `CNc1ccc([N+](=O)[O-])cc1-n1cnc(-c2ccc(C(F)(F)F)cc2)c1`: the “activity change, negative = inhibition” value was -4.42%.

As to `COc1ccc(C(=O)NCc2cc(C(C)C)no2)cc1OC1CCN(C)CC1`, the “activity change, negative = inhibition” value is 2.57%.

As for `COc1ccc(CN2CCN(C(=O)CCNC(=O)c3ccc(C(C)(C)C)cc3)CC2)cc1`, the “activity change, negative = inhibition” value is 6.09%.

Consider `Cc1onc(-c2ccccc2Cl)c1C(=O)N(C)c1ccc(Cl)cc1`, for which the “activity change, negative = inhibition” value is -3.56%.

Take `CS(=O)(=O)c1ccc([C@@H](O)[C@@H](CF)NC(=O)C(Cl)Cl)cc1`: the “activity change, negative = inhibition” value was -0.84%.

Take `CC[C@H]1CN(c2nc(N)c(C(N)=O)nc2Cl)CCN1C1CCN(Cc2ccc(Cl)cc2)CC1`: the “activity change, negative = inhibition” value is -0.725%.

`O=S(=O)(Nc1ccccc1N1CCCCC1)c1ccc(Cl)s1`: the “activity change, negative = inhibition” value was -2.18%.

For `c1ccc(C(OC2CCN(CCCc3nn[nH]n3)CC2)c2ccccc2)cc1`, the “activity change, negative = inhibition” value is -0.894%.

As to `COc1ccc2cc(-c3cc(-c4cc(Cl)cc(Cl)c4)nn3C(C)c3ccc(C(=O)NCCC(=O)O)cc3)ccc2c1` (stereo not given), the “activity change, negative = inhibition” value is 2.24%.

As to `COc1cc(Br)c(Nc2nc(-c3c(C)nc4ncccn34)cs2)c(Br)c1`, the “activity change, negative = inhibition” value is -11.8%.

Take `O=c1[nH]c2ccccc2n1CCN1CCN(c2cccc(C(F)(F)F)c2)CC1`: the “activity change, negative = inhibition” value is 4.74%.

For `CC1(C)CC(NC(=O)C(=O)Nc2ccc(Br)cc2)CC(C)(C)N1`, the “activity change, negative = inhibition” value was 8.67%.

Take `C[C@]12CC[C@@H]3c4ccc(OC(=O)c5ccccc5)cc4CC[C@H]3[C@@H]1CC[C@@H]2O`: the “activity change, negative = inhibition” value is 3.96%.

For the molecule `Cc1ccccc1NC(=O)Nc1ccc(CN2C(=O)N([C@@H](CC(C)C)C(=O)N[C@@H](CC(=O)O)c3ccccc3)C(=O)C2(C)C)cc1`, the “activity change, negative = inhibition” value was 0.039%.

In the case of `Cc1[nH]cnc1C1CCN(c2nc3cccc4c3n2CCC4=O)CC1`, the “activity change, negative = inhibition” value was 1.04%.

On to `Cc1ccc2[nH]c(=O)c(C3=NN(C(=O)CCC(=O)O)C(c4ccc(Br)cc4)C3)c(-c3ccccc3)c2c1` (stereo not given), for which the “activity change, negative = inhibition” value is 4.6%.

As for `COc1cccc(OC)c1-c1nc(C(=O)N[C@@H](CC(C)C)C(=O)O)cn1-c1ccnc2cc(Cl)ccc12`, the “activity change, negative = inhibition” value was -1.46%.

As to `Cc1ccnc(NC(=O)C(C)c2cccc(C(=O)c3ccccc3)c2)c1` (stereo not given), the “activity change, negative = inhibition” value is 5.92%.

Regarding `CCCn1c(=O)c2[nH]c(-c3ccc(OCC(=O)O)cc3)nc2n(CCC)c1=O`, the “activity change, negative = inhibition” value was 10%.

As to `O=C(O)c1ccc(S(=O)(=O)N(Cc2ccc(OC(F)(F)F)cc2)c2ncc(C(F)(F)F)cc2Cl)cc1`, the “activity change, negative = inhibition” value is 6%.

For `CCOC(=O)[C@H](CCc1ccccc1)CC1(C(=O)N[C@H]2CCc3ccccc3N(CC(=O)O)C2=O)CCCC1`, the “activity change, negative = inhibition” value was -0.971%.

For `CCC1C(=O)N(C)c2cnc(Nc3ccc(C(=O)NC4CCC(N5CCN(CC6CC6)CC5)CC4)cc3OC)nc2N1C(C)C` (stereo not given), the “activity change, negative = inhibition” value is 7.98%.

For the molecule `O=C(CCc1nnc2n(Cc3ccc(Cl)cc3)c(=O)c3ccccc3n12)NCCC1=CCCCC1`, the “activity change, negative = inhibition” value was 3.82%.

As for `CC1(C)CC(=O)N(CCCCN2CCN(c3ncccn3)CC2)C(=O)C1`, the “activity change, negative = inhibition” value was -5.59%.

`O=C(O)c1cccc(S(=O)(=O)N2CCc3ccccc3C2)c1`: the “activity change, negative = inhibition” value was 0.0266%.

Consider `CNS(=O)(=O)CC1CCC(N(C)c2ncnc3[nH]ccc23)CC1` (stereo not given), for which the “activity change, negative = inhibition” value is 1.76%.

As to `COc1cc2ncnc(Oc3ccc(CC(=O)Nc4cnn(C(C)C)c4)cc3)c2cc1OC`, the “activity change, negative = inhibition” value was -12%.

Consider `c1cc(OCCCN2CCCCC2)ccc1CN1CCCCC1`, for which the “activity change, negative = inhibition” value is -16.7%.

In the case of `CNc1ccc([N+](=O)[O-])c(Nc2ccc3[nH]ncc3c2)n1`, the “activity change, negative = inhibition” value was -10.7%.

With `C=CC(C)(O)CC[C@@H]1[C@@]2(C)CCCC(C)(C)C2CC[C@@]1(C)O` (stereo not given in full), the “activity change, negative = inhibition” value is 7.44%.
